# Assay outcomes as filed in PubChem BioAssay.
# Rows were chosen to be rich in hits. Some 1.5% of all compounds tested hit in one or more screens of this group.
# EBV gp42 block: blocks Epstein-Barr virus glycoprotein 42 binding | Q1HVG2 | hit rate 0.42% among 220,000 | inhibition, % (tested at 21.74 µM) | Fluorescence polarization binding assay, mP read-out | AID 1085; in the data active = inhibition above about 50%
# eLon inh: inhibits E. coli Lon protease | P0A9M0 | purified E. coli Lon protease, fluorescence polarization | inhibition, % at 7.94 µM | hit rate 0.42% among 360,000 | AID 602123; in the data active = inhibition above about 13%, passing the limit was not always enough;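 note: 0% = enzyme with probe and DMSO and 100% = no enzyme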
# MCL1 BIM primary: inhibitors of human MCL1 binding to BIM-BH3 peptide; inhibition, % at 10.9 µM; Q07820; hit rate 0.68% among 320,000; GST-MCL1 / FITC-Bim-BH3 fluorescence polarization;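 active = inhibition above the mean inhibition of all tested compounds plus 3 SD, set per campaign, cut at about 40% in these data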;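 note: 0% = DMSO wells and 100% = unlabeled Bim-BH3 peptide control; higher means more loss of mP so more displacement of Bim peptide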
# MEX-5 binding: C. elegans MEX-5 TCR-2 RNA binding activity | MEX-5/FITC-TCR2 RNA binding, fluorescence polarization; hits give low values | activity score (negative = inhibition of binding), % at 10 µM | hit rate 0.38% among 300,000 | AID 1832;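 active = inhibition past about -25% in most replicates, and total fluorescence under double the plate's negative control median, limit read from the data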;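 note: 0% = DMSO and -100% = 5 µM competing unlabeled TCR2 RNA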
# Target sequence (Q9XUB2 whole entry, looked up): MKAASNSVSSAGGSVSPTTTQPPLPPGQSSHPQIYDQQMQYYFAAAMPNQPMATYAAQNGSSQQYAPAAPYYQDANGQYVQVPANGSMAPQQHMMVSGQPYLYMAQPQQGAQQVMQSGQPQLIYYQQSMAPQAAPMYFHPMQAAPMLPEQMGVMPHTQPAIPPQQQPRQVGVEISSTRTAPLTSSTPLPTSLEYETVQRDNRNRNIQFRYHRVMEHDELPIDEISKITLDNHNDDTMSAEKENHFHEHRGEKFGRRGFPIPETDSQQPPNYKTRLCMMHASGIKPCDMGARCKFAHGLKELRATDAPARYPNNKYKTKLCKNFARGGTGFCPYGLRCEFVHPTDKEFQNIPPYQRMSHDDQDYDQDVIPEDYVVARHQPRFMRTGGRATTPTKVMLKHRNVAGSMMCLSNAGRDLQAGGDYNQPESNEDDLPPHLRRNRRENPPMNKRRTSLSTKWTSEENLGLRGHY
# GLD-1 RNA inh: GLD-1-TGE RNA interaction inhibition (C. elegans) | inhibition, % at 5.96 µM | Q17339 | purified GLD-1 + fluorescein TGE RNA, fluorescence polarization | hit rate 0.44% among 320,000;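 active = percent inhibition above a per-plate cutoff, the plate mean of test compounds plus 3 SD, cut at about 30% in these data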;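 note: 0% = DMSO wells with GLD-1 and probe and 100% = wells lacking GLD-1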
# Bcl-xL primary: Bcl-xL (human) inhibition. hit rate 0.7% among 320,000. Q07817. inhibition, % at 10.9 µM. GST-Bcl-xL / FITC-Bim BH3 peptide fluorescence polarization;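 active = inhibition above the mean of all tested compounds plus 3 SD, cutoff set per campaign, cut at about 30% in these data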;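 note: 0% = DMSO wells and 100% = unlabeled Bim-BH3 peptide competitor; inhibitors lower millipolarization by displacing the labeled peptide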
# BCLXL inh confirm: counter-screen for MCL1 inhibitors: confirmation of human Bcl-xL inhibitors. shares compounds with MCL1 BIM primary. GST-Bcl-xL / FITC-Bim BH3 peptide FP binding. inhibition, % at 10.9 µM. hit rate 54% among 1,700;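 active = inhibition above a cutoff equal to the mean inhibition of all tested compounds plus 3 SD, cut at about 30% in these data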;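 note: 0% = DMSO wells and 100% = unlabeled Bim BH3 control peptide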
# MCL1 inh confirm: confirmation of human MCL1 and BIM-BH3 interaction inhibitors | shares compounds with MCL1 BIM primary | AID 2168 | inhibition, % at 10.9 µM | hit rate 61% among 1,700 | GST-MCL1 / FITC-Bim-BH3 fluorescence polarization;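 active = inhibition above the average of all tested compounds plus 3 SD, cut at about 40% in these data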;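 note: 0% = DMSO wells and 100% = unlabeled Bim-BH3 control peptide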
# Numbers without * were called inactive; ? = inconclusive; · = not tested or not shown; + = active, no number; ! = not confirmed by another sample.
SMILES,EBV gp42 block,eLon inh,MCL1 BIM primary,MEX-5 binding,GLD-1 RNA inh,Bcl-xL primary,BCLXL inh confirm,MCL1 inh confirm
COc1ccc(C(=O)NC(C(=O)NCC2(N3CCCCC3)CCCCC2)C(C)C)cc1 (stereo unspecified),·,-7,0,·,1,-2,·,·
CN1CC=C2C(C#N)=C(N)C(C#N)(C#N)C(CCc3ccccc3)C2C1 (stereo unspecified),29,33*,82*,·,49*,89*,43*,65*
O=C(O)c1ccccc1-c1ccc(/C=c2\sc3nc4cc(Br)cnc4n3c2=O)o1,-121,-45,60*,5,11,38*,-30,-62
O=C(c1ccco1)[C@@H]1[C@@H]2C(=O)N(c3ccc(Br)cc3)C(=O)[C@@H]2C2c3ccccc3C=CN21 (stereo partly specified),·,-8,·,·,·,·,·,·
CCn1nc(-c2ccccc2)c2nc3ccccc3nc21,93*,-18,101*,?,15,88*,137*,140*
Cc1nc2c(c(=O)n1CCC1=CCCCC1)c1nc3ccccc3nc1n2/N=C/c1ccco1,-15,-1,49*,-4,10,39*,32*,58*
COc1ccccc1/C=C(\C#N)C(=O)Nc1ccc(S(N)(=O)=O)cc1,5,-4,-5,0,-10,4,·,·
c1coc(-c2nc(-c3ccco3)c(-c3ccco3)nc2-c2ccco2)c1,63*,17*,106*,3,23,80*,18,57*
CCOC(=O)N1CCN=C1SCc1ccc(Cl)c(Cl)c1,-14,-7,2,1,-6,2,·,·
O=C(OC(C(=O)NC1CCCCC1)c1ccc(C(F)(F)F)cc1)c1ccco1 (stereo unspecified),·,-6,-2,0,2,-2,·,·
Cc1cc(C)c(S(=O)(=O)NCc2ccc3c(c2)cc(C)n3C)c(C)c1,-3,14,0,0,20,-1,·,·
N=c1c(S(=O)(=O)c2ccccc2)cc2c(=O)n3ccccc3nc2n1C1CCCCC1,·,-9,·,·,·,·,·,·
O=C(O)c1cc(-c2ccco2)nn1-c1ccc(Cl)cc1,27,-20,·,-1,·,·,·,·
CCNS(=O)(=O)c1ccc(CCC(=O)NCCC2=CCCCC2)cc1,4,-2,-1,0,-5,-3,·,·
O=C1CCCC2=C1C(c1ccc(O)c(O)c1)Nc1ccc3ncccc3c12 (stereo unspecified),9,3,50*,-7,7,36*,41*,57*
Cc1ccc2c(c1)-c1ccccc1S(=O)(=O)N2,·,-2,4,-1,8,5,·,·
COC(=O)CCC(=O)OC1(C)C(=O)C=C2C=C(C3CC3)N(c3cccc(C#N)c3)C=C2C1=O (stereo unspecified),14,14,43*,-17,31,47*,·,·
COc1ccc(S(=O)(=O)c2c(N)n(Cc3ccco3)c3nc4ccccc4nc23)cc1,50*,-31,105*,-2,117*,101*,22,31
Cc1ccccc1OCC(=O)OCC(=O)Nc1ncc(Cl)c(C)c1Cl,·,11,41*,·,7,23,26,47*
COCCN=c1scc(-c2cccs2)n1/N=C/c1ccc(O)c(O)c1O,17,8,49*,-2,2,14,65*,93*
CNc1ccccc(C(=O)/C=C/c2ccccc2OC)c1=O,5,-12,41*,-17,5,24,29,62*
Cc1ccc(CNc2ccc3c(c2)OCO3)c(C)c1,43,·,144*,-2,0,127*,72*,90*
CN(C)Cc1c(O)ccc2cc(-c3nc4ccccc4n3C)c(=O)oc12,·,-19,64*,-3,22,52*,27,33
O=C(NN=Cc1ccccc1Cl)c1ccc([N+](=O)[O-])cc1,·,5,·,·,·,·,·,·
Cc1ccc(NC(=S)Nc2ccc3nc(-c4ccccn4)c(-c4ccccn4)nc3c2)cc1C,35,120*,151*,·,103*,122*,61*,62*
SMILES,EBV gp42 block,eLon inh,MCL1 BIM primary,MEX-5 binding,GLD-1 RNA inh,Bcl-xL primary,BCLXL inh confirm,MCL1 inh confirm
CC1CCCC(NC(=O)CSc2n[nH]c(=O)n2Cc2ccccc2)C1C (stereo unspecified),·,-7,·,·,5,·,·,·
COc1cc(C)c(NC(=O)C2CCN(S(=O)(=O)c3cccs3)CC2)cc1OC,·,1,-22,·,-1,-8,·,·
O=C(Nc1ccc(F)cc1)c1cccc(N2C(=O)C3C4C=CC(C5CC45)C3C2=O)c1 (stereo unspecified),·,-7,-2,0,1,2,·,·
COc1cc(OC)cc(C2=Cc3ccc(OC)cc3C(CC(C)=O)N2c2ccc(C#CCCO)cc2)c1 (stereo unspecified),·,-2,·,·,·,·,·,·
O=C(CSc1ccc2c(c1)OCCO2)Nc1ccc(N2CCOCC2)cc1,-7,8,-4,-1,-1,6,·,·
COc1ccc(C2C=C(c3ccc(C)c(C)c3)Nc3ncnn32)c(OC)c1OC (stereo unspecified),0,11,0,3,10,5,·,·
Oc1ccc(C2=Nn3c(nnc3-c3ccco3)SC2)cc1O,-22,15,60*,-5,1,18,29,73*
FC(F)(F)c1ccc(C2Nc3cccc4cccc(c34)N2)cc1,4,-1,·,·,·,·,·,·
CCN(CC(=O)Nc1ccc2c(c1)OCCO2)C(=O)/C=C/c1cccc(C(F)(F)F)c1,·,-2,·,·,6,·,·,·
Cc1ccc(N=Cc2cccc(O)c2O)c(C)c1,-17,9,60*,0,7,27,20,20
COC/C=C/C1=CC2=CC(=O)C(C)(OC(=O)c3cnc4ccccc4n3)C(=O)C2=CO1 (stereo unspecified),·,·,96*,-42*,58*,74*,29,56*
CCCCN(C(=O)c1ccccc1OCc1ccc(F)cc1)c1c(N)n(CC(C)C)c(=O)[nH]c1=O,·,-25,-3,2,5,1,·,·
O=C(c1cc(-c2ccco2)nn1-c1cccc(Cl)c1)N1CCCCC1,3,-11,70*,2,-6,3,26,65*
c1coc(CNc2c3c(nc4ccccc24)CCC3)c1,9,-12,62*,-14,-102,65*,15,10
COc1ccc(/C=C2\Oc3cc(OCC(=O)N4CCC[C@H]4CO)ccc3C2=O)c(OC)c1,·,-52,-49,-1,-82,-29,·,·
